Measured values published in PubChem BioAssay.
Active and inactive are the calls of the source. Unless noted, no rule for the calls is given here.

Legend:
[1] = A549 cell viability effects, profiling panel, calcein-AM fluorescence, 48 h, basal (AID 1162); conditions: higher = more signal; also: test concentration not given here
[2] = adipocyte viability effects, profiling panel, cell-based, 3T3-L1 adipocytes, calcein-AM fluorescence, 48 h, basal (AID 1163); conditions: 3T3-L1 adipocytes viability, higher = more signal; also: test concentration not given here
[3] = HepG2 cell viability effects, profiling panel, calcein-AM fluorescence, 48 h, basal (AID 1164); conditions: higher = more signal; also: test concentration not given here
[4] = MM1S cell viability effects, profiling panel, calcein-AM fluorescence, 48 h, basal (AID 1165); conditions: higher = more signal;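 also: viability of MM1S multiple myeloma cells under basal unstimulated conditions; test concentration not given here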
[5] = basal RPMI8226 viability, no added stimulus, profiling panel, cell-based, calcein-AM fluorescence, 48 h, PK04 Diversity Set (AID 1166); conditions: RPMI8226 myeloma viability, higher = more signal;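 also: cells grown under basal conditions without added stimulus; test concentration not given here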
[6] = basal HepG2 mitochondrial membrane potential changes, profiling panel, cell-based, JC-1 fluorescence, 24 h, 100 nL compound (AID 1167); conditions: higher = more signal; also: test concentration not given here
[7] = basal 3T3-L1 adipocyte mitochondrial potential changes, profiling panel, cell-based, JC-1 fluorescence, 3T3-L1 adipocytes, 24 h, 100 nL compound (AID 1168); conditions: JC-1 mitochondrial fluorescence, higher = more signal, called active from +8 up or from −8 down; also: test concentration not given here
[8] = basal RPMI8226 mitochondrial membrane potential changes, profiling panel, cell-based, JC-1 fluorescence, 24 h, 100 nL compound (AID 1169); conditions: RPMI8226 myeloma, JC-1 mitochondrial potential fluorescence, higher = more signal; also: test concentration not given here
[9] = basal MM1S mitochondrial membrane potential changes, profiling panel, cell-based, JC-1 fluorescence, 24 h, 100 nL compound (AID 1170); conditions: higher = more signal; also: test concentration not given here
[10] = A549 lung cancer cell viability effects, profiling panel, resazurin fluorescence, 24 h, PK04 Diversity Set (AID 1171); conditions: higher = more signal, called active from +8 up or from −8 down; also: test concentration not given here
[11] = HepG2 liver cancer cell viability effects, profiling panel, resazurin fluorescence, 24 h, PK04 Diversity Set (AID 1172); conditions: higher = more signal; also: test concentration not given here
[12] = basal S. cerevisiae growth modulation, no modifier, primary screen, OD600, strain BY4716, 24 h, basal condition (AID 1173); conditions: OD600, 24 h, higher = more signal, called active from +8 up or from −8 down
[13] = MM1S myeloma cell viability, profiling panel, resazurin fluorescence, basal, 24 h, PK04 Diversity Set (AID 1174); conditions: higher = more signal, called active from +8 up or from −8 down;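 also: MM1S multiple myeloma cell line; test concentration not given here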
[14] = target: Dihydroorotate dehydrogenase (quinone), mitochondrial (Plasmodium falciparum (isolate 3D7)) (UniProt Q08210); assay: PfDHODH enzyme inhibitors, primary screen, biochemical, C-terminal His tag, absorbance 600 nm (AID 1175); conditions: DCIP absorbance 600 nm, higher = more signal, called active from +8 up or from −8 down;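 also: recombinant parasite enzyme with a five histidine tag at its C terminus; test concentration not given here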
[15] = P. aeruginosa biofilm formation inhibitors, primary screen, strain PAO1, LB-PBS medium, absorbance 600 nm (AID 1176); also: test concentration not given here; conditions: P. aeruginosa PAO1 growth/biofilm, A600, 12 h; higher = more signal
[16] = S. cerevisiae RM11-1a growth modifiers, primary screen, strain RM11-1a, OD600, basal, 24 h (AID 1177); conditions: OD600, 24 h, higher = more signal, called active from +8 up or from −8 down;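 also: cultures grown under basal conditions with no added stressor; test concentration not given here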
[17] = E. coli acrAB mutant growth effects, primary screen, E. coli filamentation inducers, strain DRC39, OD650, 24 h (AID 1178); conditions: higher = more signal, called active from +8 up or from −8 down;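 also: growth measured as culture turbidity by optical density at 650 nm; test concentration not given here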
[18] = E. coli acrAB mutant growth effects, primary screen, E. coli filamentation inducers, strain DRC39, OD650, 48 h (AID 1179);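 also: screen aims at cell division blockers that make cells filament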; conditions: E. coli DRC39 delta-acrAB growth, higher = more signal, called active from +8 up or from −8 down
[19] = RPMI8226 myeloma cell viability, profiling panel, resazurin fluorescence, basal, 24 h, PK04 Diversity Set (AID 1180); conditions: higher = more signal;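 also: RPMI8826 multiple myeloma cell line at 5000 cells per well; test concentration not given here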
[20] = target: E3 ubiquitin-protein ligase XIAP (Homo sapiens) (UniProt P98170); assay: XIAP binders, primary screen, biophysical, small-molecule microarray, fluorescence 635 nm (AID 1181); conditions: small-molecule microarray binding, higher = more signal;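 also: score merges 667 nm emission and signal to noise over triplicate slides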
Sequence of E3 ubiquitin-protein ligase XIAP (Homo sapiens) (P98170 whole entry, looked up): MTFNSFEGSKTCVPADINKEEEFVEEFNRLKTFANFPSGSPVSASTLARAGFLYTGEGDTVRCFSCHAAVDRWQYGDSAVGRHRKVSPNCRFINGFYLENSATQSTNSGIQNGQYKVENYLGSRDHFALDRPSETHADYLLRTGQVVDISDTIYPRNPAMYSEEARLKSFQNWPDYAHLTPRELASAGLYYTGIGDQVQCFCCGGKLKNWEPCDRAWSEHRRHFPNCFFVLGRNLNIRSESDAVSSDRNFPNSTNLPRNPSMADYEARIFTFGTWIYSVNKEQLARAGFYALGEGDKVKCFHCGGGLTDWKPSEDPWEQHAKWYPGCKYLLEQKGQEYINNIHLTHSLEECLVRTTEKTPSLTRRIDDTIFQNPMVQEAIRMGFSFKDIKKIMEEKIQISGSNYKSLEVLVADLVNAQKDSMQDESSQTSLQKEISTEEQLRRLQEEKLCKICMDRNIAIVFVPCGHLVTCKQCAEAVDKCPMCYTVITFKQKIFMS

Sequence of Dihydroorotate dehydrogenase (quinone), mitochondrial (Plasmodium falciparum (isolate 3D7)) (Q08210 whole entry, looked up): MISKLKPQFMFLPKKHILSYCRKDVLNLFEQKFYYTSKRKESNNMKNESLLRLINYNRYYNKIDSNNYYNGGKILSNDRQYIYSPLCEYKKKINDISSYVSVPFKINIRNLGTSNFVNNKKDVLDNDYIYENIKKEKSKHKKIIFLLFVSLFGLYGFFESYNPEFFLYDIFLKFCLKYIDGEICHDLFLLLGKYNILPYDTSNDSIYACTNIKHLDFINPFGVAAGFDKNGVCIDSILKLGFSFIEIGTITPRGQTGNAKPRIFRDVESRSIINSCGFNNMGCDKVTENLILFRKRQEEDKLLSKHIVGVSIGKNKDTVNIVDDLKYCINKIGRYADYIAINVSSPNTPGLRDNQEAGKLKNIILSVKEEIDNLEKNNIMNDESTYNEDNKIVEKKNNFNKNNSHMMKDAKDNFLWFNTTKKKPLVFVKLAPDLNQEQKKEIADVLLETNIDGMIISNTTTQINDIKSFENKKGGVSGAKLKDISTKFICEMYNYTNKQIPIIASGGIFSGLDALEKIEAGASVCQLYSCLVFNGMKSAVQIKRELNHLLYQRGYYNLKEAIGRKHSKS

Row | SMILES | z-score [1] | z-score [2] | z-score [3] | z-score [4] | z-score [5] | z-score [6] | z-score [7] | z-score [8] | z-score [9] | z-score [10] | z-score [11] | z-score [12] | z-score [13] | composite z-score [14] | z-score [15] | z-score [16] | z-score [17] | z-score [18] | z-score [19] | composite z-score [20]
1 | CCCCN1CC=CC23O[C@@H]4C=CCOC(=O)[C@@H]4[C@H]2C(=O)N(CCCO)[C@@H]3C1=O (stereo not given in full) | -0.117 | 1.11 | -0.49 | 0.799 | -0.304 | -1.11 | 0.111 (inactive) | -0.702 | 0.797 | -1.28 (inactive) | -1.09 | -0.233 (inactive) | -0.788 (inactive) | -0.284 (inactive) | -0.193 (inactive) | 0.164 (inactive) | -1.33 (inactive) | -1.28 (inactive) | -0.848 | 0.106
2 | O=C1c2ccccc2[C@](Cc2ccccc2I)(C(=O)NCCN2CCOCC2)[C@H](c2ccc(CO)cc2)N1Cc1ccccc1 | -0.0426 | 0.193 | 1.14 | 0.211 | -0.347 | 0.642 | 0.421 (inactive) | 0.231 | -0.462 | 0.0188 (inactive) | -0.462 | -0.915 (inactive) | 0.068 (inactive) | 0.215 (inactive) | 0.186 (inactive) | 0.233 (inactive) | -0.256 (inactive) | -0.0438 (inactive) | -0.713 | 0.0904
3 | COc1ccc([Si](C)(C)[C@H]2[C@H](CCn3cc([C@H](O)c4ccccc4)nn3)O[C@@]3(C(=O)N(Cc4cccc(N5C(=O)c6cccc7cccc5c67)c4)c4ccccc43)[C@@H]2C)cc1 | -0.252 | 0.0344 | -0.506 | -0.342 | -1.56 | -0.411 | -1.63 (inactive) | -0.00407 | -0.319 | -0.884 (inactive) | -0.717 | 0.807 (inactive) | -1.98 (inactive) | 0.0064 (inactive) | 1.42 (inactive) | 0.378 (inactive) | -0.0889 (inactive) | -0.216 (inactive) | -1.47 | -0.0516
4 | O=C(CS)NCCCCCCNC(=O)[C@H]1C[C@H]2C(=O)N[C@@H](Cc3ccccc3)C(=O)N2[C@H]1c1cccc(OCCO)c1 | 0.0757 | -0.154 | 0.77 | 0.306 | 0.895 | -0.394 | 0.0403 (inactive) | -0.309 | -1.12 | 0.311 (inactive) | -0.351 | 0.765 (inactive) | -0.453 (inactive) | -0.439 (inactive) | 0.889 (inactive) | 0.765 (inactive) | -0.0049 (inactive) | 0.57 (inactive) | -0.614 | 0.316
5 | C[C@H]1ON(c2ccc(C(=O)OC(C)(C)C)cc2)[C@@H](c2ccc(O)cc2)[C@@H]1C(=O)N1C(=O)OC[C@@H]1c1ccccc1 | -0.674 | 0.97 | -2.97 | -2.72 | -3.02 | -2.36 | -0.575 (inactive) | -0.575 | -2.36 | -0.0657 (inactive) | -0.319 | -0.407 (inactive) | -0.263 (inactive) | 0.314 (inactive) | 0.294 (inactive) | 0.759 (inactive) | -0.563 (inactive) | -0.148 (inactive) | -0.782 | 0.0029
6 | C=CCN1C(=O)[C@@]2(O[C@@H](CCO)[C@H]([Si](C)(C)c3ccc(OC)cc3)[C@H]2C)c2cc(N3C(=O)c4ccccc4Oc4ccccc43)ccc21 | -3.02 | -0.428 | -4.76 | -2.94 | -4.12 | -2.97 | 1.07 (inactive) | -1.1 | -2.33 | -4.55 (inactive) | -6.08 | -0.0065 (inactive) | -8.62 (active) | 0.614 (inactive) | 1.95 (inactive) | 3.35 (inactive) | 2.24 (inactive) | 1.9 (inactive) | -6.24 | -0.172
7 | COC(=O)[C@@]1(Cc2ccc(OC)cc2)[C@H]2c3cc(C(=O)N4CCCC4)n(CCc4cc5ccccc5[nH]4)c3C[C@H]2CN1C(=O)c1ccccc1 | -0.596 | -0.0596 | 0.471 | -0.574 | -1.84 | 0.877 | -0.538 (inactive) | -0.922 | -1.1 | -0.0485 (inactive) | -0.406 | 1.3 (inactive) | -1.24 (inactive) | 0.203 (inactive) | 0.756 (inactive) | 1.03 (inactive) | 0.009 (inactive) | -0.655 (inactive) | -0.818 | -0.0685
8 | COC(=O)[C@@]1(Cc2ccc(F)cc2)[C@H]2c3cc(C(=O)N4CCCC4)n(CCc4c[nH]c5ccc(OC)cc45)c3C[C@H]2CN1C(=O)c1ccccc1 | -2.28 | 0.787 | -0.906 | -2.13 | -4.1 | 1 | -1.33 (inactive) | -0.917 | -2 | -1.63 (inactive) | -0.946 | 0.813 (inactive) | -2.53 (inactive) | -3.91 (inactive) | 3.29 (inactive) | 0.622 (inactive) | -0.137 (inactive) | -0.72 (inactive) | -3.36 | 0.498
9 | C#CCNC(=O)[C@H](Cc1ccccc1)NC(=O)[C@@H](N=[N+]=[N-])C(C)C | -0.447 | -0.804 | 0.0785 | 0.579 | 0.116 | -0.266 | -0.503 (inactive) | -0.205 | 0.254 | 0.903 (inactive) | 0.664 | -1.19 (inactive) | 0.633 (inactive) | -0.635 (inactive) | -0.24 (inactive) | -0.597 (inactive) | 0.713 (inactive) | 0.626 (inactive) | 0.816 | 0.117
10 | COCCCNC(=O)[C@]1(Cc2ccccc2N=[N+]=[N-])N=C(c2ccc(OCCCO)cc2)O[C@@H]1c1ccccc1N=[N+]=[N-] | -0.795 | 0.0826 | -3.44 | -3.52 | -3.99 | -0.892 | 1.03 (inactive) | -1.17 | -2.71 | -2.56 (inactive) | -2.52 | 0.298 (inactive) | -3 (inactive) | -0.282 (inactive) | 1.07 (inactive) | 0.315 (inactive) | 0.342 (inactive) | -0.435 (inactive) | -2.76 | -0.0332
11 | C=CCOC(=O)[C@@H]1[C@H]2C(=O)O[C@H](c3ccccc3)[C@H](c3ccccc3)N2[C@H](c2ccc(OCCOC(=O)[C@H]3C[C@H]4C(=O)N[C@@H](CCCC[N+](C)(C)C)C(=O)N4[C@H]3c3ccc(O)cc3)cc2)[C@@]12C(=O)Nc1ccc(I)cc12 | -0.105 | -1.19 | -0.591 | -0.477 | -0.362 | -2.03 | 0.178 (inactive) | -0.275 | -1.13 | -0.173 (inactive) | -0.792 | 1.47 (inactive) | -0.706 (inactive) | -0.353 (inactive) | 2.01 (inactive) | 2.12 (inactive) | -0.877 (inactive) | -1.37 (inactive) | -0.578 | 0.0623
12 | COC(=O)[C@@]1(Cc2ccc(F)cc2)[C@H]2c3cc(C(=O)N4CCCC4)n(CCF)c3C[C@H]2CN1C(=O)c1ccccc1 | -0.719 | 0.251 | 0.426 | -1.04 | -0.374 | 1.98 | -0.000991 (inactive) | -0.0725 | 0.26 | 0.763 (inactive) | -0.282 | -0.273 (inactive) | -0.547 (inactive) | -0.41 (inactive) | 0.84 (inactive) | 0.24 (inactive) | -0.239 (inactive) | -0.311 (inactive) | -0.185 | -0.233
13 | CCOc1cc(C(O)C2C=CC3C(=O)N(C4CCCCC4)C(=O)C3N2Nc2ccc(OC)cc2)ccc1O (stereo not given) | 0.366 | -0.786 | 0.772 | 0.26 | -0.141 | 0.551 | 0.283 (inactive) | -0.0341 | -1.87 | 0.265 (inactive) | 0.182 | 0.0779 (inactive) | 0.312 (inactive) | -0.665 (inactive) | 0.698 (inactive) | 0.0701 (inactive) | 0.231 (inactive) | 1.13 (inactive) | 0.753 | 0.169
14 | CCOC(=O)C1=C[C@@H](c2ccccc2)N(S(=O)(=O)c2ccc(C)cc2)[C@H]1c1cccc(Cl)c1 | -1.17 | 0.452 | -1.71 | -1.33 | -1.48 | 2.04 | -0.591 (inactive) | 0.754 | 0.648 | 0.776 (inactive) | -0.663 | 1.7 (inactive) | -0.848 (inactive) | -0.184 (inactive) | -0.169 (inactive) | 2.1 (inactive) | -0.823 (inactive) | -0.777 (inactive) | -1.64 | -0.221
15 | CC(=O)N1Cc2ccccc2C[C@]2(N=C(c3ccc(OCCCO)cc3)O[C@@H]2c2ccccc2)C1=O | -1.07 | 0.749 | -0.351 | -2.28 | -3.5 | 0.462 | -0.202 (inactive) | -0.954 | -0.637 | -2.76 (inactive) | -0.908 | -0.776 (inactive) | -2.6 (inactive) | -0.375 (inactive) | 0.122 (inactive) | 1.93 (inactive) | 1.55 (inactive) | 1 (inactive) | -3.96 | 0.247
16 | C=CC[C@@]1(C(=O)N2CCCCC2)N=C(c2ccc(OCCCO)cc2)O[C@@H]1c1ccccc1 | -0.721 | 0.533 | 0.292 | -1.3 | -1.13 | -0.381 | -0.282 (inactive) | -1.09 | 0.0448 | 2.5 (inactive) | 1.63 | -3.63 (inactive) | 1.6 (inactive) | -0.765 (inactive) | -0.441 (inactive) | 0.404 (inactive) | -0.212 (inactive) | -0.155 (inactive) | 1.02 | 0.454
